Experimental data as given in PubChem BioAssay AID489042 (NMMLSC, 2010).
Values without a mark were called inactive. Active and inactive are the calls of the source. Rule as the data show it: active = inhibition score above about 11; inactive = the rest.

assay: S. cerevisiae short- and long-term growth effects – BY4741, OD595, 24 h, dose response (AID 489042); conditions: hits give high values

Row | SMILES | inhibition score
1 | Cn1c(=O)[nH]c2nncnc2c1=O | 0
2 | C#C[C@]1(O)[C@H](O)CC2C3CC[C@H]4C[C@@H](O)CC[C@]4(C)C3CC[C@@]21C (stereo not given in full) | 0
3 | C[C@]12CCC3C(CC[C@H]4C[C@H](O)CC[C@]34C)C1C[C@@H](CCCCl)[C@@H]2O (stereo not given in full) | 10
4 | C[n+]1c2ccccc2nc2ccc(NCCO)cc21 | 0
5 | OCC[n+]1c2ccccc2nc2ccc(N3CCOCC3)cc21 | 0
6 | C[C@]12CCC3C(CC[C@H]4C[C@H](O)CC[C@]34C)C1CCC2=O (stereo not given in full) | 0
7 | CC(=O)O[C@H]1CCC2C3CC[C@H]4[C@@H](O)[C@H](O)CC[C@]4(C)C3CC[C@@]21C (stereo not given in full) | 0
8 | Cn1c(O)c(C(=Nc2ccc(F)cc2)c2ccccc2Cl)c(=O)n(C)c1=O | 10
9 | CNc1ccc2nc3ccccc3[n+](C)c2c1 | 0
10 | C[C@]12CCC3C(CC[C@H]4C[C@@H](O)CC[C@]34C)C1CC[C@@H]2OC(=O)[C@H](N)CCCCN (stereo not given in full) | 0
11 | O=c1[nH]c(O)c(C=Nc2ccc(F)c(Cl)c2)c(=O)[nH]1 | 0
12 | Oc1cccc2nc3ccccc3nc12 | 21 (active)
13 | Nc1cc2nc3ccccc3nc2cc1N | 0
14 | C=C1C(O)[C@@H]2O[C@]3(CC[C@H](/C=C/C(C)[C@@H]4CC(C)=CC5(O[C@H](C[C@@](C)(O)C(=O)O)CCC5O)O4)O3)CC[C@H]2O[C@@H]1C(O)CC(C)[C@H]1OC2(CCCCO2)CCC1C (stereo not given in full) | 21 (active)
15 | C[C@]12CCC3C(CC[C@H]4C[C@@H](O)CC[C@]34C)[C@H]1CC[C@H]2O (stereo not given in full) | 0
